Test results: PubChem BioAssay (Tox21)
Inconclusive results are not listed. Active and inactive are the calls of the source. Unless noted, calls come from the whole dose curve; as a rule, active = well fitted curve in the direction sought with a large enough effect in the repeat runs; inconclusive = weak or mixed curves; inactive = no such curve, though single readings can be large; an effect the other way counts as inactive or inconclusive.

Legend:
[1] = qHTS assay to identify small molecule antagonists of the thyroid receptor (TR) signaling pathway (AID 743065); note: series mostly up to about 70 µM; nearly all actives have a fitted effect of over 55% in size
Method in brief: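 Antagonism measured as loss of luciferase signal in GH3 cells stably carrying a TRE-luciferase reporter, co-treated with compound and T3 (1 nM final) for 23.5 h at 37 C. Viability was read in the same well by CellTiter-Fluor.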

[2] = test system: thyroid hormone receptor (rat, GH3 cells); experiment: qHTS assay to identify small molecule agonists of the thyroid receptor (TR) signaling pathway (AID 743066; calls by dose curve)
[3] = qHTS assay to identify small molecule antagonists of the estrogen receptor alpha (ER-alpha) signaling pathway - cell viability counter screen (AID 743074; calls by dose curve;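 note: HEK293 cells carrying ER-alpha-UAS-bla reporter stimulated with 17beta-estradiol; nearly all actives have a fitted effect of over 45% in size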)
[4] = molecular target: Estrogen receptor (Homo sapiens) (UniProt P03372); experiment: qHTS assay to identify small molecule agonists of the estrogen receptor alpha (ER-alpha) signaling pathway using the BG1 cell line (AID 743079); note: nearly all actives have a fitted effect of over 20% in size; note: potency is the fitted concentration of half-maximal effect
[5] = qHTS assay to identify small molecule antagonists of the estrogen receptor alpha (ER-alpha) signaling pathway using the BG1 cell line (AID 743080; calls by dose curve;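 note: BG1 cells stimulated with 17beta-estradiol alongside compound; series mostly up to about 70 µM; nearly all actives have a fitted effect of over 25% in size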)
Method in brief: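 Luminescence from a 4×ERE-luciferase reporter in BG1-Luc-4E2 cells served as read-out. Cells, pre-cultured 5 days in stripped-serum phenol-red-free medium, were exposed to compound with 17beta-estradiol co-stimulation for 21.5 h at 37 C.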

[6] = qHTS assay to identify small molecule antagonists of the estrogen receptor alpha (ER-alpha) signaling pathway using the BG1 cell line - cell viability counter screen (AID 743081);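 note: compound given together with 17beta-estradiol as the ER stimulus; series mostly up to about 70 µM; nearly all actives have a fitted effect of over 45% in size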
Aromatase (Homo sapiens) = Aromatase (Homo sapiens) (UniProt P11511); experiment: qHTS assay to identify aromatase inhibitors (AID 743083); note: series mostly up to about 70 µM; nearly all actives have a fitted effect of over 55% in size
[7] = qHTS assay to identify aromatase inhibitors - cell viability counter screen (AID 743084);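 note: cells stimulated with testosterone during compound exposure; nearly all actives have a fitted effect of over 55% in size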
[8] = molecular target: Aryl hydrocarbon receptor (Homo sapiens) (UniProt P35869); experiment: qHTS assay to identify small molecule that activate the aryl hydrocarbon receptor (AhR) signaling pathway (AID 743085); note: nearly all actives have a fitted effect of over 15% in size; note: potency is the fitted concentration of half-maximal effect;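 for activation: HG2L7.5c1 human HepG2 liver cells with stably integrated DRE-driven firefly reporter; series mostly up to about 70 µM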
Method in brief: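 Stably transfected human liver carcinoma cells (HG2L7.5c1; 20 DRE-firefly luciferase) were incubated 5 h, dosed, and kept 24 h at 37C. Agonism was scored from increased luciferase luminescence.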

[9] = qHTS assay to identify small molecule that activate the aryl hydrocarbon receptor (AhR) signaling pathway - cell viability counter screen (AID 743086);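 note: HepG2 liver cells carrying the AhR DRE luciferase reporter; series mostly up to about 70 µM; nearly all actives have a fitted effect of over 45% in size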
Method in brief: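 Cytotoxicity counter screen: CellTiter-Fluor signal (30 min, 37 C) in 4000 HepG2 cells/well carrying the DRE-luciferase reporter, following 24 h compound exposure at 37 C.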

[10] = molecular target: Peroxisome proliferator-activated receptor gamma (Homo sapiens) (UniProt P37231); experiment: qHTS assay to identify small molecule agonists of the peroxisome proliferator-activated receptor gamma (PPARg) signaling pathway (AID 743094; active = well fitted activation curve with a large enough effect in the signal ratio in the repeat runs, not every such curve was filed as active; the % refers to the signal ratio)
Method in brief: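 Following 5 h plating at 37C, PPARg-bla HEK293H cells receive compound or DMSO for 17 h; fluorescence intensity is recorded after LiveBLAzer B/G loading for 1 h at room temperature.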

[11] = molecular target: Peroxisome proliferator-activated receptor gamma (Homo sapiens) (UniProt P37231); experiment: qHTS assay to identify small molecule antagonists of the peroxisome proliferator-activated receptor gamma (PPARg) signaling pathway (AID 743191; calls by dose curve; note: series mostly up to about 63 µM; nearly all actives have a fitted effect of over 30% in size)
Method in brief: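 Beta-lactamase reporter under UAS control in HEK293H PPARg-bla cells; compound treatment 17 h at 37C. Read-out: fluorescence intensity after 1 h room-temperature incubation with LiveBLAzer B/G FRET substrate.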

[12] = qHTS assay to identify small molecule antagonists of the peroxisome proliferator-activated receptor gamma (PPARg) signaling pathway - cell viability counter screen (AID 743194); note: nearly all actives have a fitted effect of over 55% in size
Method in brief: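 Viability was measured as CellTiter-Glo luminescence in GeneBLAzer PPARg UAS-bla HEK293H cells. These cells had been exposed 17 h at 37 C to compounds together with rosiglitazone at 50 nM final, with the beta-lactamase readout taken in the same wells.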

[13] = qHTS assay for small molecule agonists of the antioxidant response element (ARE) signaling pathway (AID 743202; active = well fitted activation curve with a large enough effect in the signal ratio in the repeat runs, not every such curve was filed as active; the % refers to the signal ratio; note: potency is the fitted concentration of half-maximal effect)
Method in brief: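 Quantitative high-throughput format in HepG2 cells bearing an integrated ARE-beta-lactamase reporter. Compound exposure lasted 16 h at 37 C, and fluorescence was read 2 h after adding LiveBLAzer B/G substrate at room temperature.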

[14] = qHTS assay for small molecule agonists of the antioxidant response element (ARE) signaling pathway - cell viability counter screen (AID 743203; calls by dose curve; note: nearly all actives have a fitted effect of over 55% in size)
Method in brief: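 Compounds in DMSO were pinned onto ARE-bla HepG2 cells plated 5 hrs earlier at 2,000 cells/well. Sixteen hours later at 37C/5% CO2, CellTiter-Glo was added and luminescence measured after 30 min at room temperature.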

[15] = qHTS assay to identify small molecule agonists of the peroxisome proliferator-activated receptor delta (PPARd) signaling pathway - cell viability counter screen (AID 743211); note: nearly all actives have a fitted effect of over 55% in size
Method in brief: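 In the same wells used for beta-lactamase reporter measurement, cytotoxicity is scored by CellTiter-Glo. HEK293H PPARd-bla cells receive compound for 17 h at 37C following a 5 h settling period.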

[16] = molecular target: Estrogen receptor (Homo sapiens) (UniProt P03372); experiment: qHTS assay to identify small molecule antagonists of the estrogen receptor alpha (ER-alpha) signaling pathway (AID 743069; active = well fitted curve in the direction sought with a large enough effect in the signal ratio in the repeat runs, not every such curve was filed as active; the % refers to the signal ratio)
Method in brief: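 ER-alpha-UAS-bla GripTite HEK293 line; 2% charcoal-stripped FBS overnight; plated, 4 hr 37C/5% CO2; cpd in DMSO + 17beta-estradiol, 18 hr 37C; LiveBLAzer B/G FRET substrate 2 hr RT; fluorescence intensity.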

[17] = molecular target: Estrogen receptor (Homo sapiens) (UniProt P03372); experiment: qHTS assay to identify small molecule agonists of the estrogen receptor alpha (ER-alpha) signaling pathway (AID 743075; calls by dose curve;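 note: HEK293 GripTite cells with ER-alpha and UAS-driven beta-lactamase reporter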)
[18] = qHTS assay for small molecule activators of the heat shock response signaling pathway - cell viability counter screen (AID 743209); note: nearly all actives have a fitted effect of over 50% in size
Method in brief: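 Counter screen for cytotoxicity in HeLa HSE-bla reporter cells. Treatment was 5 h at 37 C; viability was detected by luminescent ATP assay (CellTiter-Glo) in the same wells as the beta-lactamase read.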

[19] = qHTS assay for small molecule activators of the heat shock response signaling pathway (AID 743210; active = well fitted activation curve with a large enough effect in the signal ratio in the repeat runs, with a control signal flat, not every such curve was filed as active; the % refers to the signal ratio;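 note: HeLa cells with beta-lactamase reporter driven by heat shock elements; series mostly up to about 63 µM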)
Method in brief: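 HeLa HSE-bla cells, overnight plating; cpd in DMSO 5 h, 37 C; LiveBLAzer B/G FRET substrate 2.5 h RT; fluorescence intensity read.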

Measured: Potency

Sequence of Peroxisome proliferator-activated receptor gamma (Homo sapiens) (P37231 whole entry, looked up): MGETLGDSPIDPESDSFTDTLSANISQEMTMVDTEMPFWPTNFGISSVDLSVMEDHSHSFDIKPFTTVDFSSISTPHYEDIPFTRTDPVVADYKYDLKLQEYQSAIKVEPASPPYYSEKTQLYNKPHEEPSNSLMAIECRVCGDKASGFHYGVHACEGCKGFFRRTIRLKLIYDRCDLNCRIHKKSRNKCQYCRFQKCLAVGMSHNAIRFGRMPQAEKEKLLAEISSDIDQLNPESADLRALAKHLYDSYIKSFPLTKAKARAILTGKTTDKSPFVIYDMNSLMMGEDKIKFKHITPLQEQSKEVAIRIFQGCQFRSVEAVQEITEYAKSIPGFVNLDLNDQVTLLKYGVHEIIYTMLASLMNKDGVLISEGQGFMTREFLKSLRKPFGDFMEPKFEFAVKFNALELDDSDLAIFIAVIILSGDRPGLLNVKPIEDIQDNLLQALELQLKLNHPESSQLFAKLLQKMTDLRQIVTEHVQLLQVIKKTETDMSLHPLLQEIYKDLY
Sequence of Aryl hydrocarbon receptor (Homo sapiens) (P35869 whole entry, looked up): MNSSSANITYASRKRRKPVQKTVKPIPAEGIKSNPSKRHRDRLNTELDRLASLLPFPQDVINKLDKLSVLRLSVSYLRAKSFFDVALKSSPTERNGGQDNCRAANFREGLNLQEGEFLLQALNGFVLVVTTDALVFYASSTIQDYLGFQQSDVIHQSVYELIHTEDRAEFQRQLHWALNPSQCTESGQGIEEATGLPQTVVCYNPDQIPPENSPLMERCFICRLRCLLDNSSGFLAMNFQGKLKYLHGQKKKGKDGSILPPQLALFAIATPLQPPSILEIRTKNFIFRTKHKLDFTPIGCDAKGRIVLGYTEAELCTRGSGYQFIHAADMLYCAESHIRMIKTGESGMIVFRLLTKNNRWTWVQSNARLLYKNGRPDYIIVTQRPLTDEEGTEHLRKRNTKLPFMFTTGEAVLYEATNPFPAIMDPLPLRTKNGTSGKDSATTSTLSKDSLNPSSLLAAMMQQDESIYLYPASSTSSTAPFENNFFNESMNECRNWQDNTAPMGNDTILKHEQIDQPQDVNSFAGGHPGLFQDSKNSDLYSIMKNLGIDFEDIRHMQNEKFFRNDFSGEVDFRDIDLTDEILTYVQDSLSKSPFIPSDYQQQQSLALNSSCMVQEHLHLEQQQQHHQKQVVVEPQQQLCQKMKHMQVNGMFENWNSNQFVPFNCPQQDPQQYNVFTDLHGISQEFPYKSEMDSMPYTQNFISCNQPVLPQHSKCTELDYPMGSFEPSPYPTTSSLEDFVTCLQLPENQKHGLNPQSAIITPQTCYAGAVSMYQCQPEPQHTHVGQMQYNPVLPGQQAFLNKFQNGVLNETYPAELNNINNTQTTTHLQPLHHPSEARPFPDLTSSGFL
Sequence of Estrogen receptor (Homo sapiens) (P03372 whole entry, looked up): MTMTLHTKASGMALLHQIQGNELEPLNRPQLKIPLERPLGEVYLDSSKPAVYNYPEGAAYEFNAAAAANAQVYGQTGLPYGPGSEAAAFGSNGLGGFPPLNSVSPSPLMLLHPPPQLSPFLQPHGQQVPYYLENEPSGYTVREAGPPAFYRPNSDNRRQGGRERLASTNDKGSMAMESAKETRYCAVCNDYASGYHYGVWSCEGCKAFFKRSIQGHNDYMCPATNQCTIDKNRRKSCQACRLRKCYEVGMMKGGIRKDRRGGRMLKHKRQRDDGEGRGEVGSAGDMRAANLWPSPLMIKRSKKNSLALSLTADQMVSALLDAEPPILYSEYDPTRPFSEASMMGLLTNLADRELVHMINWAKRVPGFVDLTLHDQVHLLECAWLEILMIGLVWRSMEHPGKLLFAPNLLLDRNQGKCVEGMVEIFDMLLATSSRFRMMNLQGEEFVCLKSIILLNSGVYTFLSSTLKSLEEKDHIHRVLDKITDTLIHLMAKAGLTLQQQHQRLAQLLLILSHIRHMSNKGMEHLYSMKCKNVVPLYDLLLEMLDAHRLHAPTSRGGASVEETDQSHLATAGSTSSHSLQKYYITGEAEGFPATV
Sequence of Aromatase (Homo sapiens) (P11511 whole entry, looked up): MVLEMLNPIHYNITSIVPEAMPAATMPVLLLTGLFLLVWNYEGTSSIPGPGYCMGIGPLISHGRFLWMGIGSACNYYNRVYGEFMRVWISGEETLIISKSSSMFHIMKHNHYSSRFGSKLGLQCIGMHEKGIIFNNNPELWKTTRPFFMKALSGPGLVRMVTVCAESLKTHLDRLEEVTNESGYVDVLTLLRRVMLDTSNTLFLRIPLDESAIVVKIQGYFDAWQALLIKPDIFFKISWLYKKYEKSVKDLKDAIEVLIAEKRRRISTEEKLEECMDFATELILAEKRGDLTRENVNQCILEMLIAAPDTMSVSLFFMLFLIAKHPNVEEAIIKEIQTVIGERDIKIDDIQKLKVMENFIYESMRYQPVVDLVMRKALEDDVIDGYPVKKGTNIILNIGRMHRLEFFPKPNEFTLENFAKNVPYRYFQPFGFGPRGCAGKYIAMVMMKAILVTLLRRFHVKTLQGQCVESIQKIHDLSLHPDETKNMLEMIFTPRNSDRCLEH

CC(=O)CCC1=C(C)CCCC1(C)C
not listed: [16] | [17] | [18] | [19]
inactive: all other assays above

CC(=O)C1C(=O)C=C(C)OC1=O (stereo unspecified)
not listed: [3] | [8] | [11] | [12] | [13] | [14]
inactive: all other assays above

CCCCCCCCCCCCCBr
not listed: [4] | [5] | [16] | [17]
inactive: all other assays above

C=CCSSCCC
not listed: [8] | [12] | [14] | [16]
inactive: all other assays above

CN1C[C@@H]2C[C@H]1CN2c1cc2c(cc1F)c(=O)c(C(=O)O)cn2C1CC1
not listed: [12] | [16]
inactive: all other assays above

N#Cc1ccccc1O
not listed: [8] | [11] | [14] | [16]
inactive: all other assays above

Cc1ccc(C)c([N+](=O)[O-])c1
not listed: [4] | [5] | [13] | [16] | [17]
inactive: all other assays above

CC(C)=CCC[C@@](C)(O)[C@H]1CC=C(C)CC1
not listed: [4] | [5] | [16] | [17] | [19]
inactive: all other assays above

CO[Si](CCCn1c(=O)n(CCC[Si](OC)(OC)OC)c(=O)n(CCC[Si](OC)(OC)OC)c1=O)(OC)OC
not listed: [4] | [5] | [16] | [17] | [19]
inactive: all other assays above

C=Cc1ccc(C(C)(C)C)cc1
not listed: [4] | [5] | [11] | [16] | [17]
inactive: all other assays above

CCC(=O)CC
not listed: [4] | [5] | [12] | [15] | [16] | [17]
inactive: all other assays above

Cc1c(C(=O)c2c[nH]n(C)c2=O)ccc(S(C)(=O)=O)c1C1=NOCC1
not listed: [16] | [19]
inactive: all other assays above

Cc1c(N)cccc1Cl
not listed: [3] | [4] | [8] | [13]
inactive: all other assays above

CCCCCCC1(C)CCC(=O)O1 (stereo unspecified)
not listed: [3] | [9]
inactive: all other assays above

Cc1ccc2c(c1)C(=O)c1ccccc1C2=O
active: [4] 34.2 µM | [8] 48.4 µM | [13] 54.3 µM
not listed: [5] | [9] | [11] | [14] | [16] | [19]
inactive: all other assays above

CC1=C(C(=O)O)N2C(=O)[C@@H](NC(=O)[C@H](N)C3=CCC=CC3)[C@H]2SC1
not listed: [3] | [6] | [9] | [14] | [19]
inactive: all other assays above

CC(N)CCCC(C)(C)O (stereo unspecified)
not listed: [4] | [5] | [14] | [16] | [17]
inactive: all other assays above
